Assay results reported in PubChem BioAssay (Tox21).
A number with no mark means an inactive call. A call without a number means that no potency is given here. Active and inactive are the calls of the source. Calls follow the shape of the full dose curve.

These compounds were tested against Estrogen receptor (Homo sapiens) (UniProt P03372) (assay: qHTS assay to identify small molecule agonists of the estrogen receptor alpha (ER-alpha) signaling pathway in the presence of an antagonist (AID 1259383; also: nearly all actives have a fitted effect of over 15% in size; as to activation: top concentration of the series differs between compounds)). Settings: VM7Luc4E2 cells, ERE-luciferase, +ICI-182,780, 22 h; series mostly up to 92.4 µM.
Description: National Center for Advancing Translational Sciences [NCATS] NIH Chemical Genomics Center [NCGC] U.S. Environmental Protection Agency [EPA] National Institutes of Environmental Health Sciences [NIEHS] National Toxicology Program [NTP] Assay overview: Estrogen receptor (ER), a member of nuclear hormone receptor plays an important role in development, metabolic homeostasis and reproduction. Two subtypes of ER, ER-alpha and ER-beta, have similar expression patterns with some uniqueness in both types. Endocrine disrupting chemicals (EDCs) and their interactions with steroid hormone receptors like ER causes disruption of normal endocrine function. Therefore, it is important to understand the effect of environmental chemicals in ER signaling pathway. For identifying ER agonists, VM7Luc4E2 cell line has been used in the current assay. VM7Luc4E2 cell line (provided by Denison MS, University of California) endogenously expresses full-length ER-alpha and is stably transfected with a plasmid containing four estrogen responsive elements (ERE) upstream of a luciferase reporter gene. This current screening for measuring luciferase reporter gene activity using VM7Luc4E2 cells against Tox21 10K library collection is a confirmation study on agonist mode screening in presence of ER-antagonist (ICI-182,780) at 10.0nM final concentration.
Assay Protocol Summary: VM7Luc4E2 cells were cultured in phenol red free assay medium containing 10% charcoal stripped FBS for 5 days prior to the assay. The cells were dispensed at 4,000 cells in 4uL of assay medium per well into white wall/solid-bottom 1536-well plates (Corning Life Sciences, Corning, NY) using a Multidrop Combi (Thermo Fisher Scientific Inc., Waltham, MA) dispenser. After the assay plates were incubated at 37C and 5% CO2 for 24hr, 1uL of 10.0nM (final concentration) ICI-182,780 or assay buffer was added using two separate tips of Flying Reagent Dispenser (FRD, Aurora Discovery, San Diego, CA). Then 23nL of compounds dissolved in DMSO at 15 concentrations and positive controls or DMSO only was transferred to the assay plates by a Pintool station (Wako, San Diego, CA). The assay plates were incubated at 37C and 5% CO2 for 22hr. For luciferase read, 4uL/well ONE-Glo reagent (Promega Corporation, Madison, WI) was added to each well using FRD and after 30min incubation at room temperature, luminescence signal was measured on ViewLux plate reader (PerkinElmer, Shelton, CT).
Potency is read from the fitted curve at half-maximal effect.

Chain of Estrogen receptor (Homo sapiens) (P03372 whole entry, looked up): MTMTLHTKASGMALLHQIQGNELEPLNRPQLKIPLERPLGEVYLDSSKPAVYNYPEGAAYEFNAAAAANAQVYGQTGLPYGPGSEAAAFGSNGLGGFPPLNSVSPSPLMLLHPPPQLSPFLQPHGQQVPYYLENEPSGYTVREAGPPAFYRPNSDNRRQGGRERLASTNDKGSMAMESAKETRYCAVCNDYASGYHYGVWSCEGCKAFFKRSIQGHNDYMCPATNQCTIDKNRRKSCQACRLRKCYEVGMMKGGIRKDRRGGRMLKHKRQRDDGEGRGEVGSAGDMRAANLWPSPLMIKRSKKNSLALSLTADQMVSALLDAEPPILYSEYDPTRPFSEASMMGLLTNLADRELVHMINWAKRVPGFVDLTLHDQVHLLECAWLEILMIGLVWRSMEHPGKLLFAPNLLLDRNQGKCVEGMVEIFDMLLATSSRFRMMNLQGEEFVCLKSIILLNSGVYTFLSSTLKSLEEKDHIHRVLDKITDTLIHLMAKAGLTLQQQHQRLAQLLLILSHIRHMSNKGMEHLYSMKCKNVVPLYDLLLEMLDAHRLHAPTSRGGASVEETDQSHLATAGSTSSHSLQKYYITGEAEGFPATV

Compound	Potency	activation
CCCCCCC[N+](CC)(CC)CCCCc1ccc(Cl)cc1	inactive	–
O=C1c2ccccc2Cc2ccccc21	inactive	–
CNCc1cc(F)ccc1Oc1ccc(Cl)c(Cl)c1	inactive	–
CCOC(=O)O[C@H](C)OC(=O)c1ccc2c(c1)cc(C(=O)NC1CCN(C(C)C)CC1)n2Cc1cc(-c2ccc(Cl)s2)on1	inactive	–
OCc1c[nH]c2ccccc12	inactive	–
O=C1C=CC(=O)N1c1ccc(Cc2ccc(N3C(=O)C=CC3=O)cc2)cc1	inactive	–
CC(C)C(C)(C)C(C)(C)C(C)(C)S	inactive	–
CSc1ccc2c(c1)C(N1CCN(C)CC1)Cc1ccccc1S2 (stereo not given)	inactive	–
Clc1ccc(C(Cn2ccnc2)OCc2ccc(Sc3ccccc3)cc2)c(Cl)c1 (stereo not given)	inactive	–
CN(C)c1ccc(SC#N)cc1	inactive	–
CCCCCCCCCCCCCCCS(=O)(=O)Oc1ccccc1	inactive	–
CC1=C(C(=O)OC(C)C)C(c2cccc([N+](=O)[O-])c2)C(C(=O)OC2CN(C(c3ccccc3)c3ccccc3)C2)=C(N)N1 (stereo not given)	inactive	–
O=C1CCCc2c1cc1ccc3cccc4ccc2c1c34	inactive	–
CCC(C)Nc1ccc(NC(C)CC)cc1 (stereo not given)	inactive	–
CCN1/C(=C/C=C/c2sc3ccccc3[n+]2CC)Sc2ccccc21	–	-11.7% [at 19 µM]
O=C(Nc1cccc(C(F)(F)F)c1)c1cc(Br)cc(Br)c1O	inactive	–
Cc1cc(CCN2CCN(c3nsc4ccccc34)CC2)cc2c1NC(=O)CC2(C)C	inactive	–
CCC(CN)=C(c1ccccc1)c1ccccc1	inactive	–
NNc1nc(-c2ccc([N+](=O)[O-])cc2)cs1	inactive	–
O=[N+]([O-])c1ccccc1Nc1ccccc1	inactive	–

Compound	Potency	activation
NC(=O)NS(=O)(=O)c1ccc(N)cc1	inactive	–
N#CC1(c2ccc(F)cc2)CCC(=O)CC1	inactive	–
C/C=C1/C(=O)C[C@H]2[C@@H]3CCC4=CC(=O)CC[C@]4(C)[C@H]3CC[C@]12C	inactive	–
CSc1ccc(/C=C2/C(C)=C(CC(=O)O)c3cc(F)ccc32)cc1	inactive	–
Cc1cccc(N(C)C(=S)Oc2ccc3c(c2)C2CCC3C2)c1 (stereo not given)	inactive	–
CCc1oc2ccccc2c1C(=O)c1cc(Br)c(O)c(Br)c1	inactive	–
CSc1ccc(C(=O)c2[nH]c(=O)[nH]c2C)cc1	inactive	–
C[n+]1ccn(Cc2ccccc2)c1	inactive	–
Cc1cccc(CN2CCN(C(c3ccccc3)c3ccc(Cl)cc3)CC2)c1 (stereo not given)	inactive	–
O=CC=C(c1ccccc1)c1ccccc1	inactive	–
CCCCCCCCCCCCc1ccc(O)cc1	10.9 µM (active)	–
CCCCCCCC/C=C\CCCCCCCCOCCO	inactive	–
Cc1cc(O)c(C(C)(C)C)cc1Sc1cc(C(C)(C)C)c(O)cc1C	inactive	–
C[C@]12CCC(=O)C=C1CC[C@@H]1[C@@H]2[C@@H](O)C[C@@]2(C)[C@H]1CC[C@]2(O)C(=O)COC(=O)CCC(=O)O	inactive	–
CCCCN1CCCC[C@H]1C(=O)Nc1c(C)cccc1C	inactive	–
Cc1cc2c(cc1C(F)(F)F)N(C(=O)Nc1ccc(Oc3cccnc3C)nc1)CC2	inactive	–
N=C1N=C(N)c2cc3ccccc3cc21	inactive	–
N#CSc1ccc(N)c([N+](=O)[O-])c1	inactive	–
CCCC(C)c1ccccc1O (stereo not given)	inactive	–
Oc1ccc(N=Nc2ccccc2)cc1	24.7 µM (active)	–
